PubChem BioAssay (NCATS)
Values joined by “and” are separate entries in the source; they are usually repeats but may differ in a detail not shown here. Equal entries are not always repeated. Unmarked numbers belong to inactive results. Inconclusive results are not listed. Active and inactive are the calls of the source. Unless noted, calls follow the shape of the full dose curve.

What was measured:
[1] = AP1 Signaling Pathway (AID 357; active = well fitted curve in either direction with a large enough effect, not every such curve was filed as active;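 also: ME-180 reporter cells stimulated with EGF at its EC50 level; % is scaled to controls: 0 for no effect and ±100 for the full control effect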); conditions: ME-180 AP-1-bla reporter, EGF-induced, beta-lactamase ratio, 5 h
In short: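 Cells are seeded overnight, exposed to compound titrations and an EC50 level of EGF for 5 hours at 37 °C, then loaded with CCF4 dye for 2.5 hours. Beta-lactamase activity under the AP-1 element is read as a blue/green ratio.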

[2] = target: Cytochrome P450 1A2 (Homo sapiens) (UniProt P05177); assay: p450-cyp1a2 (AID 410); conditions: recombinant CYP1A2, luciferin-ME demethylation, luminescence; series mostly up to 57 µM; also: potency is read from the fitted curve at half-maximal effect;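 as to activity change, negative = inhibition: -100% = full effect of reference inhibitor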
In short: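 Read-out is luminescence from luciferin produced by CYP1A2 demethylation of Luciferin-ME (100uM, at Km). Detection reagent stopped the 60 min NADPH-dependent reaction; signals were normalized to 57 uM furafylline.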

[3] = NFAT Signaling Pathway (AID 444; active = well fitted curve in either direction with a large enough effect, not every such curve was filed as active;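 also: carbachol stimulus at about its EC50 of 1 µM final; % is scaled to controls: 0 for no effect and ±100 for the full control effect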); conditions: Jurkat NFAT-bla M1, carbachol, beta-lactamase ratio, 5 h
In short: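 Read-out: CCF4 FRET ratio (460 nm/530 nm) after 1 h RT dye loading, used for %activity and AC50 from titration series. Cells: Jurkat NFAT-β-lactamase/M1 line, treated with compound plus 1 uM carbachol for 5 h, 37 °C.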

[4] = Stat Signaling Pathway (AID 446; active = well fitted curve in either direction with a large enough effect, not every such curve was filed as active;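 also: ME-180 cervical cancer cells given 40 pM IL-6 alongside compound; SIE-controlled beta-lactamase reporter measured as 460/530 nm FRET emission ratio; % is scaled to controls: 0 for no effect and ±100 for the full control effect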); conditions: ME-180 (cervical carcinoma) SIE beta-lactamase reporter, IL-6 stimulated, 5 h
In short: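 Overnight-plated ME-180 cells bearing a STAT Inducible Element beta-lactamase reporter; 5 h co-exposure to compound and 40 pM IL-6; values normalized to 300 pM IL-6 and 125 nM JAK inhibitor controls.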

[5] = target: Glucocorticoid receptor (Homo sapiens) (UniProt P04150); assay: GR-GFP Redistribution (AID 450;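 active = compounds whose dose series gives a full or clear partial fitted curve of increased nuclear translocation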; also: potency is read from the fitted curve at half-maximal effect); conditions: U2OS GR-GFP nuclear translocation, laser cytometry, 2 h
[6] = target: Glucocorticoid receptor (Homo sapiens) (UniProt P04150); assay: GR-EFC Redistribution (AID 451); conditions: CHO-K1 GR-EFC translocation, beta-gal luminescence, 2 h; also: potency is read from the fitted curve at half-maximal effect
In short: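 Translocation of GR-ED fusion to nuclear EA restores b-gal, read by luminescence after 1 h room-temperature detection. Engineered CHO-K1 biosensor cells, 1,000/well, exposed 2 h at 37 C to titrations up to 46 uM final.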

[7] = target: Mitogen-activated protein kinase 10 (Mus musculus) (UniProt Q61831); assay: JNK3 AlphaScreen Assay (AID 530; active = well fitted curve in either direction with a large enough effect, not every such curve was filed as active;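 also: kinase came from lysate of stimulated human HepG2 cells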; also: potency is read from the fitted curve at half-maximal effect;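 as to activity change, negative = inhibition: signal reports phosphorylation of biotinylated GST-cJun 1-79 at Ser73 with 10 µM ATP; % is scaled to controls: 0 for no effect and ±100 for the full control effect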); conditions: JNK3 lysate, c-Jun phosphorylation; series mostly up to 57.1 µM
In short: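 Kinase buffer: 20 mM Tris-HCl pH 7.6, 10 mM MgCl2, 1 mM DTT, 0.1 mM Na3VO4, 0.01% Tween-20; ATP 10 uM. Substrate biotin-GST-cJun(1-79), enzyme from activated HepG2 lysates. Detection by Ser73 phospho-antibody AlphaScreen.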

Cytochrome P450 1A2 (Homo sapiens), sequence (P05177 whole entry, looked up): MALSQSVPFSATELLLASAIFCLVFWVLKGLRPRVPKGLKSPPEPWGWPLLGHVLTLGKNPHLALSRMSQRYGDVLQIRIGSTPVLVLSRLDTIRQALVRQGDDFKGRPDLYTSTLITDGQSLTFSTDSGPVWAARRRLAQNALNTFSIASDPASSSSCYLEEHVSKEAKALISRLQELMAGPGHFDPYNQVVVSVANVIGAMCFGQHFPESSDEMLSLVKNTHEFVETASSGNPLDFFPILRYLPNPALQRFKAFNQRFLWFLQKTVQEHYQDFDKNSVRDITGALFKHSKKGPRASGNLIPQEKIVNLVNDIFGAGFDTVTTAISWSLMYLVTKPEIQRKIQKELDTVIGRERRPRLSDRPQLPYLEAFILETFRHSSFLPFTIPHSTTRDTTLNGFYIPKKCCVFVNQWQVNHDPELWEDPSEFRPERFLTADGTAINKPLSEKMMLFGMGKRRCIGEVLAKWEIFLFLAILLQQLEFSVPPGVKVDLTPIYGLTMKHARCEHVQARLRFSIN
Glucocorticoid receptor (Homo sapiens), sequence (P04150 whole entry, looked up, the tested form may be a part): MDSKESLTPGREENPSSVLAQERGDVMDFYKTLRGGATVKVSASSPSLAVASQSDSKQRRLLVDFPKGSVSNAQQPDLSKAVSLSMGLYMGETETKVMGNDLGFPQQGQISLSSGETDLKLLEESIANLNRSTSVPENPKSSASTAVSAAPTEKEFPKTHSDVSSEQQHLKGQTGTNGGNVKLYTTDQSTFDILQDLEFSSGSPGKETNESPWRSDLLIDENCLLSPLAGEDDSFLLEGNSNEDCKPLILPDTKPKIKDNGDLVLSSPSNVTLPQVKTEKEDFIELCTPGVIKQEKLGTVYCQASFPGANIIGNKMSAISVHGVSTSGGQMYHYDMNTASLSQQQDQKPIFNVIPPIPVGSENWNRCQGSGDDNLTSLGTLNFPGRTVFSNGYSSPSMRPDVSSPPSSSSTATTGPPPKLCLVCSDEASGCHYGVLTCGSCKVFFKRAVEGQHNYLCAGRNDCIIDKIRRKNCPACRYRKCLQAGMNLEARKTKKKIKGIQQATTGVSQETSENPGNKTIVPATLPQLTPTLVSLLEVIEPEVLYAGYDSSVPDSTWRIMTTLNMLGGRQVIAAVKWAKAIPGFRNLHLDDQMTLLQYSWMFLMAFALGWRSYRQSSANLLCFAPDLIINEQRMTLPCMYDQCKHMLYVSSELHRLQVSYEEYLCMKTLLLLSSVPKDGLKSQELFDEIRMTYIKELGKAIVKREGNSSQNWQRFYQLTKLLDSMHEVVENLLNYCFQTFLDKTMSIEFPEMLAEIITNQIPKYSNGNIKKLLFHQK

Nc1nc2c(c(=O)[nH]1)N(C=O)[C@H](CNc1ccc(C(=O)N[C@@H](CCC(=O)O)C(=O)O)cc1)CN2
activity change, negative = inhibition ([1]; at 17.2 µM (top of the series)): -9.84% | Potency [2]: inactive | activity change, negative = inhibition ([3]; at 17.2 µM (top of the series)): 4.7% | activity, negative = inhibition ([4]; at 17.2 µM (top of the series)): 7.59% | Potency [5]: > 20.6 µM | Potency [6]: > 20.6 µM | Potency [7]: inactive

CC(Oc1ccc(O)cc1)(P(=O)(O)O)P(=O)(O)O
Potency [2]: inactive | Potency [5]: > 46 µM | Potency [6]: > 46 µM

COc1cc2c(cc1O)CCC1C2CC[C@@]2(C)C1CC[C@@H]2O (some centres not stated)
Potency [5]: > 46 µM | Potency [6]: > 46 µM

CCN1CCN(C(=O)N[C@H](C(=O)N[C@@H]2C(=O)N3C(C(=O)O)=C(CSc4nnnn4C)CS[C@@H]23)c2ccc(O)cc2)C(=O)C1=O
activity change, negative = inhibition ([1]; at 17.2 µM (top of the series)): 6.77% | Potency [2]: inactive | activity change, negative = inhibition ([3]; at 17.2 µM (top of the series)): 3.22% | activity, negative = inhibition ([4]; at 17.2 µM (top of the series)): 8% | Potency [7]: inactive

COc1cc2c(cc1OC)[C@@H]1C(=O)c3ccc4c(c3O[C@@H]1CO2)C=CC(C)(C)O4
Potency [2]: 15.8 µM (active) | Potency [5]: > 46 µM | Potency [6]: > 46 µM

COc1ccc2c(c1OC)C(=O)OC2[C@H]1c2c(cc3c(c2OC)OCO3)CCN1C (some centres not stated)
activity change, negative = inhibition ([1]; at 17.2 µM (top of the series)): -2.27% | activity change, negative = inhibition ([1]; at 38 µM (top of the series)): -1.8% | Potency [2]: inactive | activity change, negative = inhibition ([3]; at 17.2 µM (top of the series)): -11.3% | activity change, negative = inhibition ([3]; at 38 µM (top of the series)): -9.62% | activity, negative = inhibition ([4]; at 17.2 µM (top of the series)): 4.57% | activity, negative = inhibition ([4]; at 38 µM (top of the series)): 2.78% | Potency [5]: > 46 µM and > 20.6 µM | Potency [6]: > 46 µM and > 20.6 µM | Potency [7]: inactive

O=c1c(O)c(-c2ccc(O)c(O)c2)oc2cc(O)ccc12
Potency [2]: 1.58 µM (active) and 2.51 µM (active) | Potency [5]: > 46 µM | Potency [6]: > 46 µM | Potency [7]: 12.6 µM (active)

O=C(O)C=Cc1ccc(Cn2ccnc2)cc1
Potency [5]: > 46 µM | Potency [6]: > 46 µM | Potency [7]: inactive

COc1cc2ncnc(Nc3cccc(Br)c3)c2cc1OC
Potency [5]: > 46 µM | Potency [6]: > 46 µM

CN(C)CC[C@H](c1ccc(Cl)cc1)c1ccccn1
activity change, negative = inhibition ([1]; at 17.2 µM (top of the series)): 15.5% | activity change, negative = inhibition ([1]; at 38 µM (top of the series)): 10.2% and 11.2% | Potency [2]: inactive | activity, negative = inhibition ([4]; at 17.2 µM (top of the series)): 1.79% | activity, negative = inhibition ([4]; at 38 µM (top of the series)): 2.96% | Potency [5]: > 46 µM and > 20.6 µM | Potency [6]: > 46 µM and > 20.6 µM | Potency [7]: inactive
